Measurements from PubChem BioAssay.

Assay: optical density shifts of acrAB sulA E. coli – strain DRC41, OD650, 48 h, E. coli filamentation inducer project, primary screen (AID 1152);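 also: E. coli MC1000 strain DRC41 lacking acrAB efflux pump and sulA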
Settings: higher = more signal, called active from +8 up or from −8 down

z-score, inactive:
CC(C)c1ccc(NN2C(C(O)c3ccc4c(c3)OCO4)C=CC3C(=O)N(c4ccccc4)C(=O)C32)cc1 (stereo unspecified) -0.481
C[C@@H]1CCC2C(=O)N(Cc3ccccc3)C[C@@H](O)CN2[C@H]1c1ccc(Br)cc1 (stereo partly specified) -0.732
O=C1[C@H]2[C@H]3[C@H](O)[C@H](O)CC(=NO[C@@H]4O[C@H](CO)[C@@H](O)[C@H](O)[C@H]4O)[C@H]3CC[C@H]2C(=O)N1Cc1ccc2c(c1)OCO2 0.614
CC[C@@H](c1ccccc1)n1c(=O)n2n(c1=O)[C@H]1[C@H](O)[C@@H]3O[C@@H]3C(=NOCC=C(C)CCC=C(C)C)[C@H]1CC2 -1.15
CC(C)(C)N1C(=O)[C@H]2[C@H]3[C@H](O)[C@H](O)CC(=NO[C@@H]4O[C@H](CO)[C@@H](O)[C@H](O)[C@H]4O)[C@@H]3CC[C@H]2C1=O 0.383
CC(C)(C)N1C(=O)[C@H]2[C@H]3[C@H](O)[C@H](O)CC(=NOCc4ccccc4)[C@@H]3CC[C@H]2C1=O 0.831
COCCOC(=O)N1C(=O)[C@@]2(c3cc(C#CCNC(N)=O)ccc31)[C@H](c1ccccc1OCCO)N1[C@H](c3ccccc3)[C@H](c3ccccc3)OC(=O)[C@H]1[C@@H]2C(=O)N1CCN(c2ncccn2)CC1 0.981
COc1ccc(O[C@H]2C=C[C@@H](c3ccccc3)O[C@@H]2COC(=O)N2CCCCC2)cc1 0.309
CCc1cccc(NC(=O)O[C@H]2[C@H](OC(=O)Nc3ccc4c(c3)OCO4)[C@@H](OC(=O)Nc3ccc4c(c3)OCO4)[C@@H](OC)O[C@@H]2CO)c1 0.861
CCN1C(=O)[C@H]2[C@H]3[C@H](O)[C@H](O)CC(=NOCC=C(C)CCC=C(C)C)[C@H]3CC[C@H]2C1=O 0.376
CC(C)C[C@@H]1NC(=O)[C@H]2C[C@@H](C(=O)O)[C@@H](c3ccc(O)cc3)N2C1=O 0.498
CN(C)C(=O)[C@@]1(Cc2ccccc2)N=C(c2ccc(OCCCO)cc2)O[C@H]1c1ccccc1CN=[N+]=[N-] 0.374
CO[C@@H]1COC(=O)CC=C[C@@H](C)[C@@H]2C=C[C@H](O)[C@@H](COC(=O)CCC[C@H]1C)O2 -0.457
CC(C)CON=C1C[C@@H](O)[C@@H](O)[C@@H]2[C@@H]3C(=O)N(Cc4ccccc4)C(=O)[C@@H]3CC[C@@H]12 0.102
COC(=O)c1c(CC[C@@H](CO)NC(=O)N[C@H](Cc2ccccc2)Cn2cc(-c3ccccc3N)nn2)oc(C(C)=O)c1C(=O)OC 0.144
CO[C@@H]1COC(=O)CCC[C@@H](C)[C@H](OC)COC(=O)CCC[C@H]1C -0.665
CCOC(=O)CCN1C(=O)[C@H]2[C@H]3[C@H](O)[C@H](O)CC(=NOC[C@@H](O)COCc4ccco4)[C@@H]3CC[C@H]2C1=O 0.401
C=COC[C@H]1CN2[C@@H](CC[C@@H](C)[C@@H]2c2ccc(Br)cc2)C(=O)O1 -1.63
O=C1C[C@@H](O)[C@@H](O)[C@@H]2[C@@H]3C(=O)N(c4cccc(Oc5ccccc5)c4)C(=O)[C@@H]3CC[C@@H]12 -0.268
COc1ccc([Si](C)(C)[C@@H]2[C@@H](CCO)O[C@]3(C(=O)N(Cc4ccc(NC(C)=O)cc4)c4ccccc43)[C@H]2C)cc1 0.694
O=C1[C@H]2[C@H]3[C@H](O)[C@H](O)CC(=NO[C@@H]4O[C@H](CO)[C@@H](O)[C@H](O)[C@H]4O)[C@H]3CC[C@H]2C(=O)N1C1CCCCC1 -0.094
COc1ccc(-c2ccc3c(n2)CCCN3CC(O)CN2CCCc3nc(C)c(C)cc32)cc1 (stereo unspecified) 0.125
O=C1CCCC2OC12C(O)CCc1ccccc1 (stereo unspecified) 0.508
C[C@@H](c1ccccc1)N1C(=O)[C@H]2[C@H]3[C@H](O)[C@H](O)CC(=NNC(=O)OCc4ccccc4)[C@H]3CC[C@H]2C1=O 0.645
COc1ccc(O[C@H]2C=C[C@@H](c3ccccc3)O[C@@H]2COC(=O)CCC(C)=NOCC[C@@H]2C=C[C@H](OC(C)=O)[C@@H](COC(C)=O)O2)cc1 -0.445
COC(=O)C1=C(C)N(Cc2ccccc2)[C@]23O[C@](C(=O)OC)(C(=O)N2[C@@H]1c1ccccc1)[C@H]1CCOC(=O)[C@H]13 -0.238
